In PubChem BioAssay (NCI):
This is part of a sample that, as a whole, favours compounds with a hit. Of some 79,000 tested, about 15% had one in any assay. The source made the active and inactive calls. Cut-off read from the data, not from the text of the source: active = growth inhibition above about 70%; inactive = the rest.

Legend:
[1] = NCI Yeast Anticancer Drug Screen. Data for the rad52 strain (AID 147);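 note: 0% = growth of vehicle-treated control cultures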; conditions: S. cerevisiae rad52 mutant growth inhibition, active compounds read high
Method in brief: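 Measured: yeast growth inhibition. System: strain with a defined DNA damage repair alteration. Reference: vehicle-treated control cultures.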

[2] = NCI Yeast Anticancer Drug Screen. Data for the wt1 strain (AID 149);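 note: 0% = growth of vehicle-treated wt1 cultures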; conditions: S. cerevisiae wt1 strain (SPY 50644) growth inhibition, active compounds read high
Method in brief: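 Using yeast strain wt1, compound-induced growth inhibition was determined against vehicle-treated cultures.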

[3] = NCI Yeast Anticancer Drug Screen. Data for the rad50EPP+ strain (AID 151);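 note: 0% = growth of vehicle-treated control cultures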; conditions: S. cerevisiae rad50 mutant strain, active compounds read high
Method in brief: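 One strain with a rad50 alteration (rad50EPP+) was compound-treated, its growth then compared to that of vehicle controls.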

[4] = NCI Yeast Anticancer Drug Screen. Data for the mgt1 strain (AID 153); conditions: S. cerevisiae mgt1 mutant growth inhibition, active compounds read high
Method in brief: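 After exposure of the mgt1 yeast mutant to compound, growth was measured and reported as inhibition compared with vehicle controls.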

[5] = NCI Yeast Anticancer Drug Screen. Data for the rad50 strain (AID 155);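 note: 0% = growth of vehicle-only cultures of the same strain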; conditions: S. cerevisiae rad50 strain growth inhibition, active compounds read high
Method in brief: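 Relative growth inhibition (compound vs vehicle) was measured in yeast with a defined repair-gene alteration.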

[6] = NCI Yeast Anticancer Drug Screen. Data for the mec2-1 strain (AID 157); conditions: S. cerevisiae mec2-1 strain, active compounds read high
Method in brief: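 Test agents were screened against the mec2-1 yeast strain, with defined DNA repair or cell cycle alteration. Growth was scored as inhibition against vehicle-only controls.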

[7] = NCI Yeast Anticancer Drug Screen. Data for the sgs1 mgt1 strain (AID 161);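 note: 0% = growth of cultures given vehicle only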; conditions: S. cerevisiae sgs1 mgt1 strain, active compounds read high
Method in brief: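 Mutant yeast exposed to compound; growth scored against vehicle-only wells.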

[8] = NCI Yeast Anticancer Drug Screen. Data for the CLN2oe strain (AID 163);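 note: 0% = growth of vehicle-only control cultures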; conditions: S. cerevisiae CLN2oe strain, active compounds read high
Method in brief: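 Here, growth inhibition in a cell-cycle-altered yeast strain after compound exposure was quantified against vehicle control growth.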

[9] = NCI Yeast Anticancer Drug Screen. Data for the cln2 rad14 strain (AID 165);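 note: 0% = growth equal to vehicle treated cultures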; conditions: S. cerevisiae cln2 rad14 strain, active compounds read high
Method in brief: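 Growth of compound-exposed yeast (cln2 rad14 genotype) measured and expressed as inhibition relative to vehicle.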

[10] = NCI Yeast Anticancer Drug Screen. Data for the bub3 strain (AID 167); conditions: S. cerevisiae bub3 mutant strain, active compounds read high
Method in brief: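 Screening used yeast with an engineered genetic alteration affecting cell cycle control. Compound-exposed cultures were compared with vehicle cultures, and reduced growth was taken as inhibition.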

[11] = NCI Yeast Anticancer Drug Screen. Data for the wt2 strain (AID 169);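 note: 0% = growth of vehicle-treated yeast cultures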; conditions: S. cerevisiae wt2 strain growth inhibition, active compounds read high
Method in brief: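 Genetically defined yeast strains from a DNA-repair/cell-cycle panel were used. Compound-exposed yeast growth was measured, and the inhibition was calculated relative to vehicle treatment.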

[12] = NCI Yeast Anticancer Drug Screen. Data for the mlh1 strain (AID 171);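 note: 0% = growth of vehicle-treated control cultures of the same strain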; conditions: S. cerevisiae mlh1 strain growth inhibition, active compounds read high
Method in brief: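 Here the genetically defined yeast mutant is grown with each compound, and the extent to which its growth falls below that of vehicle-exposed cells is reported.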

[13] = NCI Yeast Anticancer Drug Screen. Data for the sgs1 strain (AID 173);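 note: 0% = growth of vehicle-only control cultures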; conditions: S. cerevisiae sgs1 mutant, active compounds read high
Method in brief: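 Relative growth inhibition, referenced to vehicle, was determined in a yeast strain with a defined alteration affecting DNA damage repair or cell cycle control after compound exposure.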

[14] = NCI Yeast Anticancer Drug Screen. Data for the mlh1 rad18 strain (AID 175); conditions: S. cerevisiae mlh1 rad18 strain growth inhibition, active compounds read high
Method in brief: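 In this whole-cell yeast screen, a strain with altered DNA damage repair is challenged with compound, and its growth is measured against matched vehicle-treated controls.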

[15] = NCI Yeast Anticancer Drug Screen. Data for the rad18 strain (AID 177); conditions: S. cerevisiae rad18 mutant growth inhibition, active compounds read high
Method in brief: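 Screen uses a yeast strain with a defined lesion in DNA damage repair; compound effect is read as loss of growth compared to untreated vehicle cultures.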

[16] = at 5.0 µM (retest, dose inferred, filed as 0.5)
[17] = at 50.0 µM (retest, dose inferred, filed as 5.0)

Measured: growth inhibition

COc1cc([C@@H]2c3cc4c(cc3[C@@H](NC(=O)NO)[C@H]3COC(=O)[C@H]23)OCO4)cc(OC)c1O
active: [1]; at 100.0 µM 88% | [5]; [17] 79% | [5]; at 50.0 µM 71.5% | [5]; at 100.0 µM 86%
inactive: [1]; at 1.2 µM -2% | [1]; at 3.7 µM 2% | [1]; at 11.0 µM 10% | [1]; at 33.0 µM 48% | [2]; at 1.2 µM -3% | [2]; at 3.7 µM -2% | [2]; at 11.0 µM 1% | [2]; at 33.0 µM -1% | [2]; at 100.0 µM 4% | [3]; at 1.2 µM -2% | [3]; at 3.7 µM 0% | [3]; at 11.0 µM 2% | [3]; at 33.0 µM 2% | [3]; at 100.0 µM 9% | [4]; at 1.2 µM -5% | [4]; at 3.7 µM -3% | [4]; at 11.0 µM -2% | [4]; at 33.0 µM 14% | [4]; at 100.0 µM 4% | [5]; at 1.2 µM 0% | [5]; at 3.7 µM 1% | [5]; [16] 13% | [5]; at 11.0 µM 10% | [5]; at 33.0 µM 47% | [6]; at 1.2 µM -1% | [6]; at 3.7 µM 1% | [6]; [16] 7% | [6]; at 11.0 µM 0% | [6]; at 33.0 µM 1% | [6]; [17] -13% | [6]; at 50.0 µM -12.1% | [6]; at 100.0 µM 17% | [7]; [16] -2% | [7]; [17] 2% | [7]; at 50.0 µM -3.9% | [8]; at 1.2 µM -2% | [8]; at 3.7 µM -7% | [8]; at 11.0 µM -1% | [8]; at 33.0 µM -12% | [8]; at 100.0 µM 0% | [9]; [16] 6% | [9]; [17] 9% | [9]; at 50.0 µM 1.4% | [10]; at 1.2 µM -3% | [10]; at 3.7 µM -3% | [10]; [16] 3% | [10]; at 11.0 µM -2% | [10]; at 33.0 µM -4% | [10]; [17] -13% | [10]; at 50.0 µM -5.95% | [10]; at 100.0 µM -3% | [11]; at 1.2 µM 0% | [11]; at 3.7 µM 0% | [11]; at 11.0 µM 3% | [11]; at 33.0 µM 2% | [11]; at 100.0 µM 5% | [12]; at 1.2 µM 0% | [12]; at 3.7 µM -2% | [12]; at 11.0 µM 1% | [12]; at 33.0 µM 2% | [12]; at 100.0 µM 7% | [13]; at 1.2 µM -1% | [13]; at 3.7 µM 1% | [13]; at 11.0 µM 3% | [13]; at 33.0 µM 3% | [13]; at 100.0 µM 12% | [14]; [16] 5% | [14]; [17] -14% | [14]; at 50.0 µM 12.7% | [15]; at 1.2 µM -2% | [15]; at 3.7 µM -1% | [15]; at 11.0 µM 17% | [15]; at 33.0 µM -1% | [15]; at 100.0 µM 8%
